# Laboratory results: ChEMBL document CHEMBL2218924, “A broad activity screen in support of a chemogenomic map for kinase signalling research and drug discovery” (Biochem J, 2013)
# Tests used:
# [1] = biological target: T1, Ephrin type-A receptor 3 (Homo sapiens) (UniProt P29320); conditions: at 10 µM
# T1 sequence (whole entry): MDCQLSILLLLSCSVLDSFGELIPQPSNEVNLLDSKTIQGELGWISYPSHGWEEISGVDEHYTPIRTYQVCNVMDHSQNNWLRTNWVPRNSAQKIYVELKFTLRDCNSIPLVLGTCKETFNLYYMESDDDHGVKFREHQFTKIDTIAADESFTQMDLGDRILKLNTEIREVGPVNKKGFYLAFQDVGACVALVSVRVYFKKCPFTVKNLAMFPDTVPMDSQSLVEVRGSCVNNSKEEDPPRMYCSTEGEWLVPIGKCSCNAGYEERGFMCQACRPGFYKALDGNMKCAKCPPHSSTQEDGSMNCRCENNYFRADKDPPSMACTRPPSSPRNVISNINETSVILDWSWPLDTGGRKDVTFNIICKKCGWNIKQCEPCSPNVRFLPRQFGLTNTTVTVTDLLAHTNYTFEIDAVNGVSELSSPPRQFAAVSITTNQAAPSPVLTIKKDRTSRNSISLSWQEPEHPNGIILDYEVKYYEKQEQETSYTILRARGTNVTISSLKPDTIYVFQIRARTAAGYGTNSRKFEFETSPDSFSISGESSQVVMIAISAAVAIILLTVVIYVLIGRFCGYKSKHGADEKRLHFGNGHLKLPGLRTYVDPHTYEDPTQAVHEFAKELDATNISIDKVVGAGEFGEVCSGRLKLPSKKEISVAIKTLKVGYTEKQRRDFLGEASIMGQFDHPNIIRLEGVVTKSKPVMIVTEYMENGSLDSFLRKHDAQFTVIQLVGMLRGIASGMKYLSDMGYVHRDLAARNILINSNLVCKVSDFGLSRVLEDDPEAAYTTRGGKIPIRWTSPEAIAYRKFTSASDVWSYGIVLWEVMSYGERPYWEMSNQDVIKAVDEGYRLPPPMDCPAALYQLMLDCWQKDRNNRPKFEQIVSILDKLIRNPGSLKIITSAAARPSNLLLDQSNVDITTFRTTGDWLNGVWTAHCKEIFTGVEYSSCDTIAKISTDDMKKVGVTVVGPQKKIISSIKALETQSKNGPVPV
# [2] = biological target: Ephrin type-A receptor 4 (Homo sapiens) (UniProt P54764); conditions: at 1 µM
# Ephrin type-A receptor 4 (Homo sapiens), sequence (P54764 whole entry): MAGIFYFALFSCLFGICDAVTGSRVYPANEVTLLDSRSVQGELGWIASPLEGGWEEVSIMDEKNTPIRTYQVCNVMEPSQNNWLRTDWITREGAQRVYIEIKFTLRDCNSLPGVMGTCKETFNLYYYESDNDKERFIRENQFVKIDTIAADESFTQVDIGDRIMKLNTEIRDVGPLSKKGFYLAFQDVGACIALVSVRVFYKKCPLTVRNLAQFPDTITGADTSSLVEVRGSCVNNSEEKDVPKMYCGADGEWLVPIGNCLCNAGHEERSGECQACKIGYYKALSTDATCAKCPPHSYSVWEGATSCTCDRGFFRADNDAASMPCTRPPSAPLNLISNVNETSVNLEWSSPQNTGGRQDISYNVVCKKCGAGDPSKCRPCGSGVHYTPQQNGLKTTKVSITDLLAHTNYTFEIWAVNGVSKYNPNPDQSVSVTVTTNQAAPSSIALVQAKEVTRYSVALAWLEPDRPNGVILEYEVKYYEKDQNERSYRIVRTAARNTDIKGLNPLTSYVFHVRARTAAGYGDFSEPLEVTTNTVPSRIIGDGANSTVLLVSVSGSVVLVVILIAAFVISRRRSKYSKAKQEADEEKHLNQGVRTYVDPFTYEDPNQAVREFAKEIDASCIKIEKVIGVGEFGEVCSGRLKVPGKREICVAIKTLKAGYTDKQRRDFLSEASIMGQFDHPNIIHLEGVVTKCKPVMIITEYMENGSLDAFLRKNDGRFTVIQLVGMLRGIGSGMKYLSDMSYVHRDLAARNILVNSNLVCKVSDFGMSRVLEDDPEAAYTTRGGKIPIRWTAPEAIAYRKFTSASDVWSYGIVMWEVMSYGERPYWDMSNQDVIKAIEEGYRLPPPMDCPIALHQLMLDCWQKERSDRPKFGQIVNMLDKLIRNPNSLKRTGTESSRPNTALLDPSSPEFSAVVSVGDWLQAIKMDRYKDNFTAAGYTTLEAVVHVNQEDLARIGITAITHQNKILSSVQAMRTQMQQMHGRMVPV
# [3] = biological target: Ephrin type-A receptor 4 (Homo sapiens) (UniProt P54764); conditions: at 10 µM
# [4] = biological target: Ephrin type-A receptor 5 (Homo sapiens) (UniProt P54756); conditions: at 1 µM
# Ephrin type-A receptor 5 (Homo sapiens), sequence (P54756 whole entry): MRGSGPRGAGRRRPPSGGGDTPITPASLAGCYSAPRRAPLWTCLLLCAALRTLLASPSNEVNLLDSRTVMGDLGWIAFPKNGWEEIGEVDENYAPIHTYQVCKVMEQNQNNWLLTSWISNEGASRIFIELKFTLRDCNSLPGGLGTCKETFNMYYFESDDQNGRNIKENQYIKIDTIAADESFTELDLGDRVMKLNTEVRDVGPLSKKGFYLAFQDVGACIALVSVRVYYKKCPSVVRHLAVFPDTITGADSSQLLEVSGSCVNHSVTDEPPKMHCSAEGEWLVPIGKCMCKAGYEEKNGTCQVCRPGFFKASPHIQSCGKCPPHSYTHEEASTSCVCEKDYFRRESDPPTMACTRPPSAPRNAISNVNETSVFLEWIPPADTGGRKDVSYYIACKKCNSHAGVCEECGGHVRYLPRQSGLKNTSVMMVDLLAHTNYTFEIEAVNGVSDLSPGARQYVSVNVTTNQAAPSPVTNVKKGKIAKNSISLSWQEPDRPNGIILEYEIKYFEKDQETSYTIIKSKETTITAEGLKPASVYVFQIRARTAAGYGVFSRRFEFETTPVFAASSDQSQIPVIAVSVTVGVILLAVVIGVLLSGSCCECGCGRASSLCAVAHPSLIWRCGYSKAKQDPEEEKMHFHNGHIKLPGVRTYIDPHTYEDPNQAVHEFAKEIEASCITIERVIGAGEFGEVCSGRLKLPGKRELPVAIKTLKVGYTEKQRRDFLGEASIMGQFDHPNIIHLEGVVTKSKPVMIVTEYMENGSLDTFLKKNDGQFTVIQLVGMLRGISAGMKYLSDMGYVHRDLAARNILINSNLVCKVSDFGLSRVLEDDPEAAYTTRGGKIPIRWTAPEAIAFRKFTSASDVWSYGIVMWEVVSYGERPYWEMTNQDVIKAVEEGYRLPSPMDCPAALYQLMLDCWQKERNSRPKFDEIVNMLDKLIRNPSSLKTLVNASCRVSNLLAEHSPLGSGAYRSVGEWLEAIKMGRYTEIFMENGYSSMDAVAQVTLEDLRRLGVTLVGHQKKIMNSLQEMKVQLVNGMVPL
# [5] = biological target: Ephrin type-A receptor 5 (Homo sapiens) (UniProt P54756); conditions: at 10 µM
# [6] = biological target: Ephrin type-A receptor 7 (Homo sapiens) (UniProt Q15375); conditions: at 1 µM
# Ephrin type-A receptor 7 (Homo sapiens), sequence (Q15375 28-998 limits assumed): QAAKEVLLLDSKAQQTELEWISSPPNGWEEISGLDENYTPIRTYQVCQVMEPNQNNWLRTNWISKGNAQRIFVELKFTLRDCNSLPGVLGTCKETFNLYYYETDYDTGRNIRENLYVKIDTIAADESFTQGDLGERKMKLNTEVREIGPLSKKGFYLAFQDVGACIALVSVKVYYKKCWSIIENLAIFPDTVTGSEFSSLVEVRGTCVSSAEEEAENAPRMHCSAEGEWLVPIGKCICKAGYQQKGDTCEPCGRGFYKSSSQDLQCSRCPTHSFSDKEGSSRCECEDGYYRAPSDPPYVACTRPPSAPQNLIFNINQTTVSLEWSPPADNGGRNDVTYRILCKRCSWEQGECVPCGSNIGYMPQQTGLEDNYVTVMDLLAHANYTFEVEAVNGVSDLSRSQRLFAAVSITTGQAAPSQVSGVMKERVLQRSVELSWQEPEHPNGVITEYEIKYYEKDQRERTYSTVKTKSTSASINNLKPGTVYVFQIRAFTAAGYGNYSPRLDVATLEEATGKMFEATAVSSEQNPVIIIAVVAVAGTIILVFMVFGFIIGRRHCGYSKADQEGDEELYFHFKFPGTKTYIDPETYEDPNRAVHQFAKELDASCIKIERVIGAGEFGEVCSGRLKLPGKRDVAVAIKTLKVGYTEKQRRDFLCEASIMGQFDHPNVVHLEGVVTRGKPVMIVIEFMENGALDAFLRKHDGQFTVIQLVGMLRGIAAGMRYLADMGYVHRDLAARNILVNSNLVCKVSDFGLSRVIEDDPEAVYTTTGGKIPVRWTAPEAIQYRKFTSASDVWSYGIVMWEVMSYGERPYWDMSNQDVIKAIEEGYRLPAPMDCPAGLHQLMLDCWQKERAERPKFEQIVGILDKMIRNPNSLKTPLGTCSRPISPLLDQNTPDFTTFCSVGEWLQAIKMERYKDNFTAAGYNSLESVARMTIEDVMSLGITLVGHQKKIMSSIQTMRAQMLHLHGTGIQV
# [7] = biological target: Ephrin type-A receptor 7 (Homo sapiens) (UniProt Q15375); conditions: at 10 µM
# [8] = biological target: T2, Ephrin type-A receptor 8 (Homo sapiens) (UniProt P29322); conditions: at 1 µM
# T2 sequence (whole entry): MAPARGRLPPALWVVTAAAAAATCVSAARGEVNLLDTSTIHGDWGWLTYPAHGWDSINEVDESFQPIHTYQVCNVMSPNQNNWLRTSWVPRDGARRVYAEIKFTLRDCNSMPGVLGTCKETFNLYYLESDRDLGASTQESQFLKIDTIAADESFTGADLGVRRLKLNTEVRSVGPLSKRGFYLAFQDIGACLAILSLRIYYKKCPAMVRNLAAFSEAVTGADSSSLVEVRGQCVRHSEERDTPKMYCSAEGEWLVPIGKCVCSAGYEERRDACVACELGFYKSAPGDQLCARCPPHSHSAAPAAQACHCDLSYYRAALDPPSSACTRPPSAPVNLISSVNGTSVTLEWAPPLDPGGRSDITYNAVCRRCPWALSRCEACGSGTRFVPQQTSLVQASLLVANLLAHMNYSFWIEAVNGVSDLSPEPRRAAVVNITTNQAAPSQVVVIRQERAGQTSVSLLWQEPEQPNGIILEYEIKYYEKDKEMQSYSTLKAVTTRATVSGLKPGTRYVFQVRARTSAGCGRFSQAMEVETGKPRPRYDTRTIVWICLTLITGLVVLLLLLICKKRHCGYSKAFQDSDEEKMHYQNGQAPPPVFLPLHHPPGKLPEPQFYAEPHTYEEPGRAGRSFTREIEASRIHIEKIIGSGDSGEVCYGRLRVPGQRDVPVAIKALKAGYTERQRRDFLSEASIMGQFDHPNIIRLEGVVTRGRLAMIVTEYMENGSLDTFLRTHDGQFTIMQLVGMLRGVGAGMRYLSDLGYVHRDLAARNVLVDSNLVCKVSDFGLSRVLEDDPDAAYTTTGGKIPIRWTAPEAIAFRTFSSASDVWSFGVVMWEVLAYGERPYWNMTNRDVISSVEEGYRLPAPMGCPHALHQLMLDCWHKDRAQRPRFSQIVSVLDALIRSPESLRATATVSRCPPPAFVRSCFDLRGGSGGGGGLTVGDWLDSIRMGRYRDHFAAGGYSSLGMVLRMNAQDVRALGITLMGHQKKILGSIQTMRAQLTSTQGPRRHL
# [9] = biological target: T2, Ephrin type-A receptor 8 (Homo sapiens); conditions: at 10 µM
# [10] = biological target: T3, Ephrin type-B receptor 1 (Homo sapiens) (UniProt P54762); conditions: at 1 µM
# T3 sequence (whole entry): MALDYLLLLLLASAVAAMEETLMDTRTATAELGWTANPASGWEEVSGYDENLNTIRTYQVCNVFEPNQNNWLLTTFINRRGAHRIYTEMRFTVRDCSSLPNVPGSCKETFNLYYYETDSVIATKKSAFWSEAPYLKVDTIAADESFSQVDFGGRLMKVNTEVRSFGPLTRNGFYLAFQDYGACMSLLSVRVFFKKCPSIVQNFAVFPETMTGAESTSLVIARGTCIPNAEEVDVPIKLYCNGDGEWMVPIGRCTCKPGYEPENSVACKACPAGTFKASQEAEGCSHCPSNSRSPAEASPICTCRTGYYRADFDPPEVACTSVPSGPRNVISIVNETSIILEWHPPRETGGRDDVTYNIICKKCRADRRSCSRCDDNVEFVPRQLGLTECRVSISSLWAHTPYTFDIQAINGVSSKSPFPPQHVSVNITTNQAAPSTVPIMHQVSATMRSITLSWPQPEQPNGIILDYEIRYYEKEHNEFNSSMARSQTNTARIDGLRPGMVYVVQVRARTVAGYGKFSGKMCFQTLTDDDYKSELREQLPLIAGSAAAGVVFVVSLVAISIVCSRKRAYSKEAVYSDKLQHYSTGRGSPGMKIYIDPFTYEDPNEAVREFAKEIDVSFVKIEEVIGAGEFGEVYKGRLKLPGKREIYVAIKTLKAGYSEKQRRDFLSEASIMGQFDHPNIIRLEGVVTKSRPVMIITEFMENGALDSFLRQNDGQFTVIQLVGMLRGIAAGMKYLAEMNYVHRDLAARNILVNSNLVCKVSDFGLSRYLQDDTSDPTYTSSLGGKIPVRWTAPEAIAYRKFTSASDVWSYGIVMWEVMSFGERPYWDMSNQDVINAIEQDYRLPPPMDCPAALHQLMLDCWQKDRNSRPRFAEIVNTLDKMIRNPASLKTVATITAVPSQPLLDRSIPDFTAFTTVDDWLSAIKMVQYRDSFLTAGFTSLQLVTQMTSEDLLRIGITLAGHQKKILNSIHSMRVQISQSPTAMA
compound,measurement,setting,value
CCC(=O)Nc1ccc2ncnc(Nc3cccc(Br)c3)c2c1,residual activity,[1],82%
same,residual activity,[2],106%
same,residual activity,[3],92%
same,residual activity,[4],101%
same,residual activity,[5],99%
same,residual activity,[6],92%
same,residual activity,[7],76%
same,residual activity,[8],97%
same,residual activity,[9],88%
same,residual activity,[10],97%
